We go through 40 compounds from PubChem BioAssay (NCATS).

Inconclusive results are not listed. The source made the active and inactive calls. The call rests on the fitted dose curve; in most records, active means well fitted cell-killing curve with a large enough effect; inconclusive means small, poorly fitted or top-dose-only effect, or effect the other way; inactive means no such curve, though single readings can be large or run the other way.
Potency means the concentration at half of the fitted maximal effect.

A short description of this assay: Quantitative High-Throughput drug screen in 47 multiple myeloma cell lines against the NCATS MIPE library collection: OCIMY1_PLB cell viability assay (AID 1918979). Further: nearly all actives have a fitted effect of over 35% in size. Particulars: OCI-MY1 myeloma viability, CellTiter-Glo ATP, 48 h; series mostly up to 45.8 µM. The source says: PI: Beverly A. Mock Ph.D.
Laboratory of Cancer Biology and Genetics,
Center for Cancer Research, National Cancer Institute,
National Institute of Health, Bethesda, Maryland
Drug resistance and disease progression are common in multiple myeloma (MM) patients, underscoring the need for new therapeutic combinations. […] We hypothesized that effective combinations would reduce MYC expression and enhance p16 activity. […] These preclinical data identify potentially useful drug combinations for evaluation in drug-resistant MM and reveal potential mechanisms of combined drug sensitivity.
Described herein is the primary MIPE qHTS used to cherrypick compounds. Validated compounds were then further tested for potential synergistic activiy.
[1] Peat TJ, Gaikwad SM, Dubois W, Gyabaah-Kessie N, Zhang S, Gorjifard S, Phyo Z, Andres M, Hughitt VK, Simpson RM, Miller MA, Girvin AT, Taylor A, Williams D, D'Antonio N, Zhang Y, Rajagopalan A, Flietner E, Wilson K, Zhang X, Shinn P, Klumpp-Thomas C, McKnight C, Itkin Z, Chen L, Kazandijian D, Zhang J, Michalowski AM, Simmons JK, Keats J, Thomas CJ, Mock BA. Drug combinations identified by high-throughput screening promote cell cycle transition and upregulate Smad pathways in myeloma. Cancer Lett. 2023 Aug 1;568:216284. doi: 10.1016/j.canlet.2023.216284. Epub 2023 Jun 24. PMID: 37356470; PMCID: PMC10408729.
SEQUENCE No. (e.g., 1, 2, 3, etc.); […] (e.g., Cells, Incubation, Reagent, etc.); VALUE and DESCRIPTION.
1; Cells; 5 uL; white, solid bottom 1536-well Greiner assay plate.
2; Compounds; 23 nL; Kalypsis pin tool (Wako USA) equipped with a 1536-well pin head to transfer to the assay plates.
3; Incubation; 48 hours; 37C incubation.
4; Reagent;5uL; CellTiter Glo (Promega).
5; Detector; 425V; Luminescence; Viewlux PerkinElmer.
NOTES (numbers refer to Sequence numbers above)
1. The cell-based screening methods employed in this study were like those previously published. Briefly, the corresponding myeloma cell lines were screened in 1,536-well plates with 500 cells, 5-uL per well for inhibition of cell viability (assessed by measuring ATP levels with CellTiterGlo).
2. NCATS MIPE 4.0 library of approved and investigational drugs were added using the Kalypsis pin tool. Wells treated with DMSO only for 100% viability and media only for 0% viability were used as controls.
3. The assay plates were covered and incubated for 48 hours in a 37C, 5% CO2 incubator with controlled humidity.
4. After 48 hours, CellTilter-GloTM luminescent substrate mix (Promega) reagent was added to the assay plate and plates we incubated for 5 min at room temperature.
5. Signal was measured as median relative luminescence units on a ViewLux (PerkinElmer) multiplate reader.
[1] Heske CM, Davis MI, Baumgart JT, Wilson K, Gormally MV, Chen L, Zhang X, Ceribelli M, Duveau DY, Guha R, Ferrer M, Arnaldez FI, Ji J, Tran HL, Zhang Y, Mendoza A, Helman LJ, Thomas CJ. Matrix Screen Identifies Synergistic Combination of PARP Inhibitors and Nicotinamide Phosphoribosyltransferase (NAMPT) Inhibitors in Ewing Sarcoma. Clin Cancer Res. 2017 Dec 1;23(23):7301-7311. doi: 10.1158/1078-0432.CCR-17-1121. Epub 2017 Sep 12. PMID: 28899971; PMCID: PMC6636827.
Consider `COc1ccc(-c2cc3c(C)nc(N)nc3n(C3CCC(OCCO)CC3)c2=O)cn1` (stereo not given), for which the Potency is 0.0833 µM (active). Regarding `Cc1ccc(C(=O)Nc2ccc(CN3CCN(C)CC3)c(C(F)(F)F)c2)cc1C#Cc1cnc2cccnn12`, the Potency is 14.8 µM (active).

Regarding `O=C(C=Cc1cccc(S(=O)(=O)Nc2ccccc2)c1)NO`, the Potency is 6.79 µM (active).

With `COc1cc(-c2nn(C3CCC(N4CCN(C(C)=O)CC4)CC3)c3ncnc(N)c23)ccc1NC(=O)c1cc2ccccc2n1C` (stereo not given), the Potency was 7.43 µM (active).

Consider `Nc1ncnc2c1c(-c1cnc3[nH]ccc3c1)nn2C1CCCC1`, for which the Potency was 1.87 µM (active).

`CC(C)[C@H](C(=O)Nc1ccc(C(=O)NO)cc1)c1ccccc1`: the Potency is 1.18 µM (active). Take `CN1CC[C@@H](c2c(O)cc(O)c3c(=O)cc(-c4ccccc4Cl)oc23)[C@@H](O)C1`: the Potency is 0.187 µM (active). For the compound `CC(NCc1ccc2c(c1)nc(NC(=O)c1ccc(-c3cn[nH]c3)s1)n2CC(C)(C)O)C(C)(C)C` (stereo not given), the Potency was 1.05 µM (active).

Take `O=C(CCCCCCC(=O)Nc1ccc([C@H]2O[C@@H](CSc3nc(-c4ccccc4)c(-c4ccccc4)o3)C[C@@H](c3ccc(CO)cc3)O2)cc1)NO`: the Potency was 18.7 µM (active). As for `COc1cc(C(=O)N2CCC(N3CCN(C)CC3)CC2)ccc1Nc1ncc2c(n1)N(C)c1ccccc1C(=O)N2C`, the Potency was 7.43 µM (active). Take `C[C@H]1C[C@@H]2[C@@H]([C@@H](O)C[C@@]3(C)[C@H]2CC[C@]3(O)C(=O)CO)[C@@]2(C)C=CC(=O)C=C12`: the Potency result is “inactive”. Next, `Cc1c(Cn2c(C)nc3c(C(=O)O)cc(N4CCOCC4)cc32)cccc1C(F)(F)F`: “inactive”; `COc1cc2ncnc(Nc3ccc(F)c(Cl)c3)c2cc1NC(=O)C=CCN1CCCCC1`: 26.4 µM (active); `CC(C)c1ccc(Cn2ccc3c4c(N)nc(NC5CC5)nc4ccc32)cc1`: 14.8 µM (active). Next, `CCN(CC)CCCCNc1ncc2cc(-c3cc(OC)cc(OC)c3)c(NC(=O)NC(C)(C)C)nc2n1`: “inactive”; `NC(=O)Nc1cc(-c2cccc(F)c2)sc1C(=O)N[C@H]1CCCNC1`: 4.69 µM (active); `C[C@]1(CO)CN(c2cc(C(=O)Nc3ccc4c(c3)-c3c(c(C(N)=O)nn3-c3ccc(F)cc3)CC4)c(Cl)cn2)C[C@@]1(C)CO`: “inactive”.

Consider `Nc1nc(Nc2ccc(S(N)(=O)=O)cc2)nn1C(=O)c1c(F)cccc1F`, for which the Potency was 13.2 µM (active). Next, `Nc1ncnc2c1c(-c1cccc(OCc3ccccc3)c1)cn2C1CC(CN2CCCC2)C1` (stereo not given): 10.5 µM (active); `Cn1cc(-c2ccncc2)c(-c2ccc(OCc3ccc4ccccc4n3)cc2)n1`: 16.6 µM (active).

Consider `COc1cccc2nc(-c3cccs3)nc(NN3C(=O)C=C(C)C3=O)c12`, for which the Potency is 0.187 µM (active). In the case of `COc1cc2c(Oc3ccc(-c4cnc(Nc5ccc(F)cc5)n(C)c4=O)cc3F)ccnc2cc1OCCCN1CCOCC1`, the Potency was 11.8 µM (active). As to `COc1cc2c(Oc3ccc4[nH]c(C)cc4c3F)ncnc2cc1OCCCN1CCCC1`, the Potency is 26.4 µM (active).

As to `O=C(O)C1(Cc2cccc(Nc3nccs3)n2)CCC(Oc2cccc(Cl)c2F)CC1` (stereo not given), the Potency result is “inactive”. Regarding `Cc1nc2cnc3ccc(C#Cc4cccnc4)cc3c2n1-c1ccc(C(C)(C)C#N)cc1`, the Potency was 1.48 µM (active). As for `CC(C)(O)c1cc2nc(-c3cnc(N)nc3)nc(N3CCOCC3)c2s1`, the Potency was 0.0296 µM (active). Regarding `CN(C)CC(C)(C)CNc1nn2c(-c3ccccc3)nnc2cc1C1CCC1`, the Potency entry is “inactive”.

Consider `CC(C)c1cnn2c(NCc3ccccc3)cc(N[C@@H](CO)[C@H](O)CO)nc12`, for which the Potency is 0.418 µM (active). For `CC=C1NC(=O)[C@H]2CSSCCC=C[C@H](CC(=O)N[C@H](C(C)C)C(=O)N2)OC(=O)[C@H](C(C)C)NC1=O`, the Potency was 0.118 µM (active). Next, `Nc1cccc(-c2cc3c(Oc4cccc(O)c4)ncnc3[nH]2)c1`: “inactive”; `CCCNC(=O)Nc1ccc(Oc2ncnc3cc(OC)c(OC)cc23)cc1Cl`: “inactive”; `C[C@@]12O[C@@H](C[C@]1(O)CO)n1c3ccccc3c3c4c(c5c6ccccc6n2c5c31)CNC4=O`: 2.35 µM (active). Next, `Cc1cc(CN2CCN(c3c(Br)cnc4nc(-c5ccc(N6CCN(C)CC6)cc5)[nH]c34)CC2)no1`: 14.8 µM (active); `N#CCNC(=O)c1ccc(-c2ccnc(Nc3ccc(N4CCOCC4)cc3)n2)cc1`: 23.5 µM (active). In the case of `O=C(O)CO.[NH2-].[NH2-].[Pt+2]`, the Potency result is “inactive”. `COc1ccc(F)c(F)c1C(=O)c1cnc(NC2CCN(S(C)(=O)=O)CC2)nc1N`: the Potency is 3.72 µM (active). `C#Cc1cccc(Nc2ncnc3cc(OC)c(OCCCCCCC(=O)NO)cc23)c1`: the Potency is 1.05 µM (active).

With `Cc1nc(Nc2n[nH]c3c2CN(C(=O)N[C@H](CN(C)C)c2ccccc2)C3(C)C)c2sccc2n1`, the Potency was 16.6 µM (active). Regarding `Nc1ccccc1NC(=O)c1ccc(CNC(=O)OCc2cccnc2)cc1`, the Potency is 4.69 µM (active).

In the case of `N#Cc1c(O)c2c(-c3ccc(-c4ccccc4O)cc3)csc2[nH]c1=O`, the Potency entry is “inactive”.
